The results in this text go back to paper PMC7862700, “An all-to-all approach to the identification of sequence-specific readers for epigenetic DNA modifications on cytosine”.

Common to all, as to assay: DAPPL (digital affinity profiling via proximity ligation, sequencing); 10 mM Tris-HCl pH 7.5, 50 mM NaCl, 1 mM DTT, 4% glycerol, room temperature, 30 min; GST-TFs on glutathione beads, 16-mer random dsDNA library, 0.1% formaldehyde crosslink after washing; high values mean tight binding
One experiment deals with T1, FEV (Homo sapiens, UniProt Q99581 1-238).
T1 sequence: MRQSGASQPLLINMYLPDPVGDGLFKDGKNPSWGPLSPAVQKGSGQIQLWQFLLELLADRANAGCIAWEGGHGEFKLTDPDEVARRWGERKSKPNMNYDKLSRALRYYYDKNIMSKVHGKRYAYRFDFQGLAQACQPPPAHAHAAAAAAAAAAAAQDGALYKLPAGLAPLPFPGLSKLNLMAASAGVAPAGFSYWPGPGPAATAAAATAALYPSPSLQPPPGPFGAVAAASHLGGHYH
Particulars: protein: recombinant; tags: N-terminal GST; dsDNA, one strand shown. Put shortly:
(§1)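 Human transcription factors carrying a GST fusion were produced in yeast, bound to glutathione beads, tagged with DNA barcodes and pooled together with a tag-only sample. Each pool was held with 200 nmole of a random double-stranded 16-mer DNA library in Tris/NaCl/DTT/glycerol buffer for 30 min at room temperature, then washed, crosslinked in 0.1% formaldehyde, proximity-ligated with BsaI/T4 ligase (1 h, 37 °C), PCR-amplified and sequenced on an Illumina NextSeq500. Binding signal is the read frequency of each hexamer for a given factor divided by its frequency in the tag-only sample.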

The target in another experiment is ETV5 (Homo sapiens, UniProt P41161 1-510). Particulars: protein: recombinant; tags: N-terminal GST; dsDNA, one strand shown. Put shortly:
as §1

A further experiment deals with HSF1 (Homo sapiens, UniProt Q00613 1-529). Particulars: protein: recombinant; tags: N-terminal GST; chain copies: 3; dsDNA, one strand shown. Put shortly: as §1
Chain of HSF1 (Q00613 whole entry): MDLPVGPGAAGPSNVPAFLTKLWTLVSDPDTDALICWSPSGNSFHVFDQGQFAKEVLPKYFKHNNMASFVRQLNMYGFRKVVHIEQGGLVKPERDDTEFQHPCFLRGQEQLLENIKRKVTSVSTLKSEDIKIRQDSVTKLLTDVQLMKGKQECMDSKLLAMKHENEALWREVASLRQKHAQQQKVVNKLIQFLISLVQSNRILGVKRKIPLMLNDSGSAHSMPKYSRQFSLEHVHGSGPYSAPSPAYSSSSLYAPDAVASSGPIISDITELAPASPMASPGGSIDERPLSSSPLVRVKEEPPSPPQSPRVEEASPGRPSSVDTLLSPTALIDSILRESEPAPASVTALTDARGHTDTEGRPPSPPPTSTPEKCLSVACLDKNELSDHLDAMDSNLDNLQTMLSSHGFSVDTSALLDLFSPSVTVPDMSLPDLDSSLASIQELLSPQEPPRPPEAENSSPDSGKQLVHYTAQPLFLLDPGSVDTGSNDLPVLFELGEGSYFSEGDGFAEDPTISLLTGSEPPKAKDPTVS
The next experiment addresses T2, SPIC (Homo sapiens, UniProt Q8N5J4 1-248).
T2 sequence: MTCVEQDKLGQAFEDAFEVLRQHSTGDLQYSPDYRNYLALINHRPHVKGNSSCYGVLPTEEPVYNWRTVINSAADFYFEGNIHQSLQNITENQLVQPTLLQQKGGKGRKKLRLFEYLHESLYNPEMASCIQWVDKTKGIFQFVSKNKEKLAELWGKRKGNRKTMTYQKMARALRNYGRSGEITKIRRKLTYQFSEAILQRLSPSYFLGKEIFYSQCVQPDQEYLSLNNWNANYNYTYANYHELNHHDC
Particulars: protein: recombinant; tags: N-terminal GST; dsDNA, one strand shown. Put shortly:
as §1

The target of the next experiment is ELF4 (Homo sapiens, UniProt Q99607 1-663). Particulars: protein: recombinant; tags: N-terminal GST; dsDNA, one strand shown. Put shortly:
as §1

The target of another experiment is T3, ELK4 (Homo sapiens, UniProt P28324-2 1-405).
T3 sequence: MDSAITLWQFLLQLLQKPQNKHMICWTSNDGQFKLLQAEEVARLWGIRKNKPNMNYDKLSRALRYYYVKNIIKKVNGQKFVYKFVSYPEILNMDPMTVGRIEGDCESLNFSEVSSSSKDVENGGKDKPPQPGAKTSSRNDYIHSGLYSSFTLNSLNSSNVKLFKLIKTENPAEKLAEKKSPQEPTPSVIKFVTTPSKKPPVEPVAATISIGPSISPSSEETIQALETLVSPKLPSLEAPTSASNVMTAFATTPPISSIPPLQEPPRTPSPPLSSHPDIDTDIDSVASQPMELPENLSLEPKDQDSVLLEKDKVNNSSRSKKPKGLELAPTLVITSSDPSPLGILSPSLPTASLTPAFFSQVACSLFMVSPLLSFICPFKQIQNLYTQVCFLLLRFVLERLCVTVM
Particulars: protein: recombinant; tags: N-terminal GST; dsDNA, one strand shown. Put shortly:
as §1

A further experiment has as its target T4, ETV2 (Homo sapiens, UniProt O00321 1-342).
T4 sequence: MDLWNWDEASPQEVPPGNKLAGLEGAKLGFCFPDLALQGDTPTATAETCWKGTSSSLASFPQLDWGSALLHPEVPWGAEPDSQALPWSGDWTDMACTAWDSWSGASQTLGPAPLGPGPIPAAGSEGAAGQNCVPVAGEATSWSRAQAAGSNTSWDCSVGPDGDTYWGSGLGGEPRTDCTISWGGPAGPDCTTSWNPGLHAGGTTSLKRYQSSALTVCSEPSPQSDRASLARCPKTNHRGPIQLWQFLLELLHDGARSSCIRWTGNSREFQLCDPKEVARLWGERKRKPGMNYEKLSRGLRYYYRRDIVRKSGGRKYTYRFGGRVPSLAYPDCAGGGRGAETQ
Particulars: protein: recombinant; tags: N-terminal GST; dsDNA, one strand shown. Put shortly: as §1

In another experiment the target is T5, ELF3 (Homo sapiens, UniProt P78545 1-371).
T5 sequence: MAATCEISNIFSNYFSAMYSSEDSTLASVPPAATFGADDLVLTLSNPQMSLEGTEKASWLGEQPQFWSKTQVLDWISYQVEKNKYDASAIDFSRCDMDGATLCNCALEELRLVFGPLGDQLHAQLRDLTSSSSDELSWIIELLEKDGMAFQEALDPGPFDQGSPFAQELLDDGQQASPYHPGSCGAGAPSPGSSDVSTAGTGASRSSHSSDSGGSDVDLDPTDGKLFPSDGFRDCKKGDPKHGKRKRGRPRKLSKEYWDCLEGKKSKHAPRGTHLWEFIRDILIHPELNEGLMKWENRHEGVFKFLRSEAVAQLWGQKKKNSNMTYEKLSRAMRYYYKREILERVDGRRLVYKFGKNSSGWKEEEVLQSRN
Particulars: protein: recombinant; tags: N-terminal GST; dsDNA, one strand shown. Put shortly: as §1

In a further experiment the target is CRX (Homo sapiens, UniProt O43186 1-299). Particulars: protein: recombinant; tags: N-terminal GST; dsDNA, one strand shown. Put shortly: as §1
Chain of CRX (O43186 whole entry): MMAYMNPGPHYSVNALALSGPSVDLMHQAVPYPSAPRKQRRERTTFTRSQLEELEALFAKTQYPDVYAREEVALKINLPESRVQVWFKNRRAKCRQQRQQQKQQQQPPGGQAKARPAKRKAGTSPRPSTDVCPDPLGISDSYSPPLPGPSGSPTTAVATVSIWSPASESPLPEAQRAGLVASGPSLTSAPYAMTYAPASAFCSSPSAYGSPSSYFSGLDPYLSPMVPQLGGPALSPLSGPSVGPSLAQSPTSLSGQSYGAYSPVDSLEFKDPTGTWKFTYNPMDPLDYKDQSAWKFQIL
A further experiment addresses ETV1 (Homo sapiens, UniProt P50549 1-477). Particulars: protein: recombinant; tags: N-terminal GST; dsDNA, one strand shown. Put shortly: as §1
The target in another experiment is T6, ERF (Homo sapiens, UniProt P50548 1-548).
T6 sequence: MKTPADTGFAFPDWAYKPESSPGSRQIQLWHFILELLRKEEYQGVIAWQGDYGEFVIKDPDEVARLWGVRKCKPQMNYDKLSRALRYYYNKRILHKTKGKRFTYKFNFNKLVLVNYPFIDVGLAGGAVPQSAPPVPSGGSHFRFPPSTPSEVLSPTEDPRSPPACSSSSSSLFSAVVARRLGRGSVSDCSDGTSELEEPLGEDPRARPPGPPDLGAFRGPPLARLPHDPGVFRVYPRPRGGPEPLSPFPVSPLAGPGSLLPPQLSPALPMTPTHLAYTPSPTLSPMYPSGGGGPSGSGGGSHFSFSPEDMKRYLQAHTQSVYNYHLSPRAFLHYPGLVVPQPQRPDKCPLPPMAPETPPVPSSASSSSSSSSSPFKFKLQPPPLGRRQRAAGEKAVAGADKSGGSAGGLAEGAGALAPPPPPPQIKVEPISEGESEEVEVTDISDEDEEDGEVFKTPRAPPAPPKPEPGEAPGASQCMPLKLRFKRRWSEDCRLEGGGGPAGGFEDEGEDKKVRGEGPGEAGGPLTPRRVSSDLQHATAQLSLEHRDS
Particulars: protein: recombinant; tags: N-terminal GST; dsDNA, one strand shown. The essentials:
as §1

In another experiment the target is T7, ETV3L (Homo sapiens, UniProt Q6ZN32 1-361).
T7 sequence: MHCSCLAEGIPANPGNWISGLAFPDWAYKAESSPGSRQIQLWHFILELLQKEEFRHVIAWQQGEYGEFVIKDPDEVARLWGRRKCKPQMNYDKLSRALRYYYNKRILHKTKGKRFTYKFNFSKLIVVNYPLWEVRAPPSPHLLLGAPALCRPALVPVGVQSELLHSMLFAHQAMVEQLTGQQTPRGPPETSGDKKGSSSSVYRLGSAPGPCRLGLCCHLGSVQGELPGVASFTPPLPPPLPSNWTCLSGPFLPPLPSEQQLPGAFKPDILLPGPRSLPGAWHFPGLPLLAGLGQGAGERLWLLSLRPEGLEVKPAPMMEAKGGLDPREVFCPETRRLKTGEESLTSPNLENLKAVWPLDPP
Particulars: protein: recombinant; tags: N-terminal GST; dsDNA, one strand shown. The essentials: as §1

The target in a further experiment is T8, ETS2 (Homo sapiens, UniProt P15036 1-469).
T8 sequence: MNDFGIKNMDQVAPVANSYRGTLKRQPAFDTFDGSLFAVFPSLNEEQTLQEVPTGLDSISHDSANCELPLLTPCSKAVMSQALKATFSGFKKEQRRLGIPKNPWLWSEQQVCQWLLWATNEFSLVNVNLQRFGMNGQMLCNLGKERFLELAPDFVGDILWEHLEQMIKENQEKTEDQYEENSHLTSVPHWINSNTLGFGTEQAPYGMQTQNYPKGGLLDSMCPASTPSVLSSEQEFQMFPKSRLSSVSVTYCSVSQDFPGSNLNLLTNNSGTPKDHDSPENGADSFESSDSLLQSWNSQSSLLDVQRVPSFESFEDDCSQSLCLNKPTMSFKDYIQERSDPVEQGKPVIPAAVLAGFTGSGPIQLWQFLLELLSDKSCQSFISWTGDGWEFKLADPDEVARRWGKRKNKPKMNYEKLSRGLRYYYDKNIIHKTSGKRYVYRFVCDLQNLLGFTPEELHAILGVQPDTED
Particulars: protein: recombinant; tags: N-terminal GST; dsDNA, one strand shown. Put shortly: as §1

Another experiment deals with T9, SPDEF (Homo sapiens, UniProt O95238 1-335).
T9 sequence: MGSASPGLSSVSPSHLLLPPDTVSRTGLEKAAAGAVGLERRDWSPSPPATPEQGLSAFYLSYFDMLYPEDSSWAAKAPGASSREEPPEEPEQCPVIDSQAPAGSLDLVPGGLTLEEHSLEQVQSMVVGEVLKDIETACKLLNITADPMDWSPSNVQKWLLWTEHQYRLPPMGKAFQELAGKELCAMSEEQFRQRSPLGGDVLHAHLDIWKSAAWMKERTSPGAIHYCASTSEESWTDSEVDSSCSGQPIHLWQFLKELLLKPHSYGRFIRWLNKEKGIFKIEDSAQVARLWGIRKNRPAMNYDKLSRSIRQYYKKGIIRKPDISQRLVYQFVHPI
Particulars: protein: recombinant; tags: N-terminal GST; dsDNA, one strand shown. The essentials:
as §1

Another experiment has as its target T10, ETV7 (Homo sapiens, UniProt Q9Y603 1-341).
T10 sequence: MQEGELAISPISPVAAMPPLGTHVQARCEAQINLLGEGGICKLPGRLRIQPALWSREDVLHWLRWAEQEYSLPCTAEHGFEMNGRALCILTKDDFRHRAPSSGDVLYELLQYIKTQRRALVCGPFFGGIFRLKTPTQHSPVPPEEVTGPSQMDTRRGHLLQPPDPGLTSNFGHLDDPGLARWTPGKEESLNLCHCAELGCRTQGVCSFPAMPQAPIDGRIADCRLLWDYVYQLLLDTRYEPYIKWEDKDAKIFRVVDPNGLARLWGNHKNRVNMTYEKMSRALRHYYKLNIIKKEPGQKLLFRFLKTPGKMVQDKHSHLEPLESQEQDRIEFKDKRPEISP
Particulars: protein: recombinant; tags: N-terminal GST; dsDNA, one strand shown. Put shortly:
as §1

The target in another experiment is T11, ELF5 (Homo sapiens, UniProt Q9UKW6-2 1-255).
T11 sequence: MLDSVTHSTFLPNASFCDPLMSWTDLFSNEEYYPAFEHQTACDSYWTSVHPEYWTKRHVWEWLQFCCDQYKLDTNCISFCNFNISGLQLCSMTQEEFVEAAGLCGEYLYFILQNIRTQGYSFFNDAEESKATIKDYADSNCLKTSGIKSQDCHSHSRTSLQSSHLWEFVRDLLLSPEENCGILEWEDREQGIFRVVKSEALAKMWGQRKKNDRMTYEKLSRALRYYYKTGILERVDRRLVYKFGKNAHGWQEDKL
Particulars: protein: recombinant; tags: N-terminal GST; dsDNA, one strand shown. The essentials:
as §1

A further experiment has as its target T12, ETV3 (Homo sapiens, UniProt P41162-2 1-143).
T12 sequence: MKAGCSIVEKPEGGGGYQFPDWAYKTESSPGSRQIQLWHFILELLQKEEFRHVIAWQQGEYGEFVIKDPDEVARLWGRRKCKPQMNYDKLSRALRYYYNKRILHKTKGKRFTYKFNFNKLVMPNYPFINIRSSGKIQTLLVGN
Particulars: protein: recombinant; tags: N-terminal GST; dsDNA, one strand shown. The essentials:
as §1

In another experiment the target is ETV6 (Homo sapiens, UniProt P41212 1-452). Particulars: protein: recombinant; tags: N-terminal GST; dsDNA, one strand shown. The essentials: as §1
Chain of ETV6 (P41212 whole entry): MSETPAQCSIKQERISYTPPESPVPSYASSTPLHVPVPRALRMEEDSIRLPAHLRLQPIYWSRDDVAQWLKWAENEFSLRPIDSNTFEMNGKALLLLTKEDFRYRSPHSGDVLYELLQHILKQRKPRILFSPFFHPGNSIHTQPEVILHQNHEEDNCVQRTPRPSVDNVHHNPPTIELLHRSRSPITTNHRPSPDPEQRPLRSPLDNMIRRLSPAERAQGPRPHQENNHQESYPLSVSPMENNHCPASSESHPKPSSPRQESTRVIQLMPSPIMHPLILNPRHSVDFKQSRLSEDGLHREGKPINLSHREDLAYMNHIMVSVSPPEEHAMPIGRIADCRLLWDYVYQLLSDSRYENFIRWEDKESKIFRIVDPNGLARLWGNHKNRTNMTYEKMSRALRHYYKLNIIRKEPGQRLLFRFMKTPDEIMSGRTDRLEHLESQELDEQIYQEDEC

Chain of ETV1 (P50549 whole entry): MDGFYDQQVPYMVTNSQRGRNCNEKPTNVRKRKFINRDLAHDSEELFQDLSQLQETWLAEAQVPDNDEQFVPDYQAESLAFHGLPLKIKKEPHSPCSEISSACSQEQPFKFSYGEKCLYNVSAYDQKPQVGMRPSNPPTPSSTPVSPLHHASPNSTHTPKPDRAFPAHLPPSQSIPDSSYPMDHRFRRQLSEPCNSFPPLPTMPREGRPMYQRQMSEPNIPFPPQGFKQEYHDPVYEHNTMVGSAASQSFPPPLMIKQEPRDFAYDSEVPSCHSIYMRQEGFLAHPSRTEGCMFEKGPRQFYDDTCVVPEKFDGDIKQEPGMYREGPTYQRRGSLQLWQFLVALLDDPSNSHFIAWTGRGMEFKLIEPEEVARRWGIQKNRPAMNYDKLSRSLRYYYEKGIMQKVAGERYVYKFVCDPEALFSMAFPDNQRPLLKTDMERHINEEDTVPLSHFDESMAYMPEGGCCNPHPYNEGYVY
Chain of ELF4 (Q99607 whole entry): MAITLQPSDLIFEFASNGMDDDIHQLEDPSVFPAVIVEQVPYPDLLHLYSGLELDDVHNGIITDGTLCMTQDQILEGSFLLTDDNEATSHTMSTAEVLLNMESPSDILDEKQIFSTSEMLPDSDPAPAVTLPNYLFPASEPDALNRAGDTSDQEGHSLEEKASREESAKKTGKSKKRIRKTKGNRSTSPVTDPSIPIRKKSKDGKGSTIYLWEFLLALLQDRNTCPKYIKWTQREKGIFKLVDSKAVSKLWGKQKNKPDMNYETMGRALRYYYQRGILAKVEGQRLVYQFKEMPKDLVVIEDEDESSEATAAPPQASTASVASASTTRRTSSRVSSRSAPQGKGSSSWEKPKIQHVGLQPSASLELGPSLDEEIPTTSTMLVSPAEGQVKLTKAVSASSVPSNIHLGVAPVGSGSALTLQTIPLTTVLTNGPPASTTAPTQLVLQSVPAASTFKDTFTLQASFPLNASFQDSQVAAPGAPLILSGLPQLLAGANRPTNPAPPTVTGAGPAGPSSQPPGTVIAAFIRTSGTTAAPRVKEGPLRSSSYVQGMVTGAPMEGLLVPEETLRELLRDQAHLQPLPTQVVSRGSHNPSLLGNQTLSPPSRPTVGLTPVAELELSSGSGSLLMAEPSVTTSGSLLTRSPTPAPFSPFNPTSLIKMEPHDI
Chain of ETV5 (P41161 whole entry): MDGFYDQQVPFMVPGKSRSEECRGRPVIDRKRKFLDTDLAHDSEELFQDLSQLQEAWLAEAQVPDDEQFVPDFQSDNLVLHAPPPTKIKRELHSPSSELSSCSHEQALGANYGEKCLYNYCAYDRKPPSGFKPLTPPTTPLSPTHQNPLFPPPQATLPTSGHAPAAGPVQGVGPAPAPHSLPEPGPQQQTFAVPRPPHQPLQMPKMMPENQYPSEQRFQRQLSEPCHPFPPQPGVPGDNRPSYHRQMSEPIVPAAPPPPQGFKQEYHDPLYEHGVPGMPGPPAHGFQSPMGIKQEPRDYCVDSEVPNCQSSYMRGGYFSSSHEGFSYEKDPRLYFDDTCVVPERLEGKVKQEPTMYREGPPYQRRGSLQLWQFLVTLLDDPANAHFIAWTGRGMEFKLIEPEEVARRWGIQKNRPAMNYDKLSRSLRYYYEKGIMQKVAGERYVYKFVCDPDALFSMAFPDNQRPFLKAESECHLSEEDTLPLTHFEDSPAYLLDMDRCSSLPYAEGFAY

In the case of CCCGAC, the binding signal with FEV was 1.38 fold enrichment (6-mer frequency, TF over GST control); in the experiment with ETV5, 1.31 fold enrichment (6-mer frequency, TF over GST control); with HSF1 it was 1.19 fold enrichment (6-mer frequency, TF over GST control); with SPIC it was 1.53 fold enrichment (6-mer frequency, TF over GST control); in the experiment with ELF4, 1.29 fold enrichment (6-mer frequency, TF over GST control); with ELK4 it was 1.43 fold enrichment (6-mer frequency, TF over GST control). The binding signal was 1.46 fold enrichment (6-mer frequency, TF over GST control) with ETV2; 1.53 fold enrichment (6-mer frequency, TF over GST control) in the experiment with ELF3; 1.06 fold enrichment (6-mer frequency, TF over GST control) in the experiment with CRX; 1.36 fold enrichment (6-mer frequency, TF over GST control) with ETV1; 1.29 fold enrichment (6-mer frequency, TF over GST control) with ERF; 1.41 fold enrichment (6-mer frequency, TF over GST control) in the experiment with ETV3L. In addition, the binding signal with ETS2 is 1.27 fold enrichment (6-mer frequency, TF over GST control); with SPDEF, 1.44 fold enrichment (6-mer frequency, TF over GST control); with ETV7, 1.37 fold enrichment (6-mer frequency, TF over GST control); in the experiment with ELF5 it was 1.38 fold enrichment (6-mer frequency, TF over GST control); in the experiment with ETV3, 1.25 fold enrichment (6-mer frequency, TF over GST control); with ETV6, 1.42 fold enrichment (6-mer frequency, TF over GST control).
